In PubChem BioAssay AID1159580 (chemical genetic matrix, 2015):
About 2,000 (36%) of roughly 5,500 compounds were called active. Not shown: some 18% with an inconclusive outcome. Cut-off read from the data, not from the text of the source: active = normalized growth mostly below about 0.91 (no sharp cut-off); inconclusive = no clear call, values can overlap the other calls; inactive = mostly above about 0.92. Some of the results follow.

Assay: chemical genetic growth profiling, strain panel (AID 1159580);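 note: tested at 20 µM; growth read once vehicle control cultures reached saturation at 30 °C; 1 = growth at the plate median or of vehicle wells; lower values mean less growth of the strain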
Conditions: S. cerevisiae deletion strains, growth OD

Measured: normalized growth

O=C(O)c1cc(=O)c(O)c2c(O)c(O)c(O)cc2c1
inactive: locus YDL005C, strain med2, stronger effect = lower value 0.953 | locus YGL227W, strain vid30, stronger effect = lower value 0.944 | locus YKR091W, strain srl3, stronger effect = lower value 0.934 | locus YMR125W, strain sto1, stronger effect = lower value 0.89
active: locus YAL021C, strain ccr4, stronger effect = lower value 0.0892 | locus YAL026C, strain drs2, stronger effect = lower value 0.216 | locus YAL030W, strain snc1, stronger effect = lower value 0.757 | locus YBL061C, strain skt5, stronger effect = lower value 0.639 | locus YBR009C, strain hhf1, stronger effect = lower value 0.694 | locus YBR023C, strain chs3, stronger effect = lower value 0.549 | locus YBR171W, strain sec66, stronger effect = lower value 0.812 | locus YBR231C, strain swc5, stronger effect = lower value 0.483 | locus YBR279W, strain paf1, stronger effect = lower value 0.754 | locus YCL011C, strain gbp2, stronger effect = lower value 0.72 | locus YCL016C, strain dcc1, stronger effect = lower value 0.809 | locus YCL061C, strain MRC1, stronger effect = lower value 0.651 | locus YCL069W, strain vba3, stronger effect = lower value 0.69 | locus YCR088W, strain abp1, stronger effect = lower value 0.707 | locus YDL040C, strain nat1, stronger effect = lower value 0.906 | locus YDR001C, strain nth1, stronger effect = lower value 0.846 | locus YDR069C, strain doa4, stronger effect = lower value 0.161 | locus YDR137W, strain rgp1, stronger effect = lower value 0.142 | locus YDR159W, strain sac3, stronger effect = lower value 0.134 | locus YDR195W, strain ref2 0.481 | locus YDR297W, strain sur2, stronger effect = lower value 0.729 | locus YDR334W, strain swr1, stronger effect = lower value 0.353 | locus YDR335W, strain msn5, stronger effect = lower value 0.128 | locus YDR392W, strain spt3, stronger effect = lower value 0.708 | locus YEL003W, strain gim4, stronger effect = lower value 0.511 | locus YEL037C, strain rad23, stronger effect = lower value 0.552 | locus YEL061C, strain CIN8 (second series), stronger effect = lower value 0.756 | locus YER015W, strain faa2, stronger effect = lower value 0.488 | locus YER016W, strain bim1, stronger effect = lower value 0.84 | locus YER111C, strain swi4, stronger effect = lower value 0.14 | locus YER155C, strain BEM2 (second series), stronger effect = lower value 0.432 | locus YFR010W, strain ubp6, stronger effect = lower value 0.374 | locus YGL167C, strain pmr1, stronger effect = lower value 0.558 | locus YGL173C, strain kem1, stronger effect = lower value 0.352 | locus YGL240W, strain doc1, stronger effect = lower value 0.869 | locus YGL253W, strain hxk2, stronger effect = lower value 0.545 | locus YHR013C, strain ard1, stronger effect = lower value 0.546 | locus YHR027C, strain rpn1, stronger effect = lower value 0.422 | locus YHR030C, strain SLT2, stronger effect = lower value 0.581 | locus YHR079C, strain IRE1, stronger effect = lower value 0.546 | locus YHR142W, strain chs7, stronger effect = lower value 0.363 | locus YJL092W, strain hpr5, stronger effect = lower value 0.728 | locus YJL095W, strain BCK1 (second series), stronger effect = lower value 0.604 | locus YJL095W, strain BCK1, stronger effect = lower value 0.575 | locus YJL115W, strain asf1, stronger effect = lower value 0.771 | locus YJL129C, strain trk1, stronger effect = lower value 0.235 | locus YJL154C, strain vps35, stronger effect = lower value 0.768 | locus YJL164C, strain tpk1, stronger effect = lower value 0.666 | locus YJL166W, strain qcr8, stronger effect = lower value 0.743 | locus YJL187C, strain SWE1, stronger effect = lower value 0.737 | locus YJR066W, strain TOR1, stronger effect = lower value 0.312 | locus YKL160W, strain elf1, stronger effect = lower value 0.777 | locus YKR026C, strain gcn3, stronger effect = lower value 0.854 | locus YLL001W, strain dnm1, stronger effect = lower value 0.548 | locus YLL026W, stronger effect = lower value 0.804 | locus YLL041C, strain sdh2, stronger effect = lower value 0.897 | locus YLR027C, strain aat2, stronger effect = lower value 0.718 | locus YLR113W, strain HOG1, stronger effect = lower value 0.525 | locus YLR221C, strain rsa3, stronger effect = lower value 0.685 | locus YLR258W, strain gsy2, stronger effect = lower value 0.787 | locus YLR262C, strain YPT6 (second series), stronger effect = lower value 0.483 | locus YLR320W, strain mms22, stronger effect = lower value 0.56 | locus YLR342W, strain FKS1, stronger effect = lower value 0.538 | locus YLR357W, strain rsc2, stronger effect = lower value 0.593 | locus YLR370C, strain arc18, stronger effect = lower value 0.347 | locus YLR384C, strain iki3, stronger effect = lower value 0.642 | locus YML120C, strain ndi1, stronger effect = lower value 0.193 | locus YMR058W, strain fet3, stronger effect = lower value 0.275 | locus YMR129W, stronger effect = lower value 0.815 | locus YMR205C, strain PFK2, stronger effect = lower value 0.547 | locus YMR231W, strain pep5, stronger effect = lower value 0.169 | locus YNL071W, strain lat1, stronger effect = lower value 0.873 | locus YNL183C, strain NPR1, stronger effect = lower value 0.243 | locus YNL209W, strain ssb2, stronger effect = lower value 0.273 | locus YNL248C, strain rpa49, stronger effect = lower value 0.725 | locus YNL322C, strain KRE1 (second series), stronger effect = lower value 0.208 | locus YNR049C, strain mso1, stronger effect = lower value 0.79 | locus YOR001W, strain rrp6, stronger effect = lower value 0.544 | locus YOR070C, strain gyp1, stronger effect = lower value 0.849 | locus YOR080W, strain dia2, stronger effect = lower value 0.387 | locus YOR083W, strain WHI5, stronger effect = lower value 0.645 | locus YOR106W, strain vam3, stronger effect = lower value 0.295 | locus YOR231W, strain MKK1, stronger effect = lower value 0.615 | locus YOR265W, strain rbl2, stronger effect = lower value 0.771 | locus YOR270C, strain vph1, stronger effect = lower value 0.198 | locus YOR290C, strain snf2, stronger effect = lower value 0.0962 | locus YPL051W, strain arl3, stronger effect = lower value 0.465 | locus YPL078C, strain atp4, stronger effect = lower value 0.124 | locus YPL106C, strain sse1, stronger effect = lower value 0.723 | locus YPL240C, strain hsp82, stronger effect = lower value 0.872 | locus YPL256C, strain CLN2, stronger effect = lower value 0.567
